# Giardia kill: Small Molecules that selectively kill Giardia lamblia: qHTS; Giardia lamblia trophozoite viability; activity change, % at 7.66 µM, hits read low; hit rate 0.15% among 340,000; AID 540267, 2011; in the data active = activity change below about -80%; inconclusive = between about -30% and that limit;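 also: parasites exposed to compound for two days anaerobically before the ATP read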
#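 Compounds were tested on trophozoites seeded at 100 cells/well and held 48 hrs at 37 deg C anaerobically. An ATP-based luminescent kit measured the remaining live cells.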
# TDP1 cell CPT: qHTS for Inhibitors of human tyrosyl-DNA phosphodiesterase 1 (TDP1): qHTS in cells in presence of CPT | Potency, µM (series often up to 46.2 µM), for the others: top-dose activity change, negative = growth inhibition, hits mostly inhibitors | chicken DT40 Tdp1-/-;hTDP1 cells + 20 nM CPT, ATP luminescence, 48 h | AID 686979, 2013 | hit rate 12% among 420,000; also: potency is read from the fitted curve at half-maximal effect; nearly all actives have a fitted effect of over 55% in size
#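 Chicken DT40 Tdp1-/- cells stably complemented with human TDP1 were seeded at 400 cells/well in medium containing 20 nM camptothecin, exposed to pin-transferred compounds, and grown at 37 °C for at least 48 hr. Viability was read as ATP luminescence.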
# TDP1 inh: qHTS Assay for Inhibitors of Tyrosyl-DNA Phosphodiesterase (TDP1) | Potency, µM (highest dose often 130 µM), for the others: top-dose activity change, negative = inhibition, actives largely listed as inhibitors | hit rate 0.28% among 350,000 | recombinant TDP1, AlphaScreen DNA substrate cleavage | Tyrosyl-DNA phosphodiesterase 1 (Homo sapiens), Q9NUW8; also: potency is read from the fitted curve at half-maximal effect; nearly all actives have a fitted effect of over 40% in size
# Target sequence (Q9NUW8 whole entry, looked up): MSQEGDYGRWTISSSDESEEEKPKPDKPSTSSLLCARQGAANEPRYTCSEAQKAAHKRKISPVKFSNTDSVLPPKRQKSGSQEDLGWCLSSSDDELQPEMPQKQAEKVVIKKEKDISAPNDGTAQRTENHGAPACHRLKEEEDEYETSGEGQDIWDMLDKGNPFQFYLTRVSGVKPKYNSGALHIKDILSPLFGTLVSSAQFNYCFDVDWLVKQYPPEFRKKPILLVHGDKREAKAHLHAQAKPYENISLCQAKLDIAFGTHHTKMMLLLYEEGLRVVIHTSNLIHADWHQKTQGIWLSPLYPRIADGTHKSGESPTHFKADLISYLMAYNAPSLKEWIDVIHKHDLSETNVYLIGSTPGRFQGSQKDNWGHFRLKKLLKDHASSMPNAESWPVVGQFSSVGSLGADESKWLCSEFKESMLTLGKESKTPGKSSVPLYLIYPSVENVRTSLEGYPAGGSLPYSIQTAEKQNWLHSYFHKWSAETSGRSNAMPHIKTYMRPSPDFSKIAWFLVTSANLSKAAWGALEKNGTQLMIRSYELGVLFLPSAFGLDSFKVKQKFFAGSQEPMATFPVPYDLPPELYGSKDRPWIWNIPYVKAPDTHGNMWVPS
#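 Steps: enzyme plus compound, 15 min RT; add biotin/phosphotyrosine-FITC oligonucleotide (15 nM final), react 5 min; add donor/acceptor beads (10 ug/ml final), 10 min; read AlphaScreen. Tdp1 at 1 nM final.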
# ELG1 repair inh: qHTS screen for small molecules that inhibit ELG1-dependent DNA repair in human embryonic kidney (HEK293T) cells expressing luciferase-tagged ELG1 | HEK293T ELG1-luciferase reporter, luminescence, 16 h; DNA damage induced by 5-fluorouridine | Potency, µM (top dose mostly 46.1 µM), for the others: top-dose activity change, negative = inhibition, usual class: inhibitors | hit rate 2.3% among 330,000 | AID 504467, 2011; also: potency is read from the fitted curve at half-maximal effect; nearly all actives have a fitted effect of over 55% in size
#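 5-Fluorouridine DNA damage + compound/DMSO, 2,000 cells/well, 16 h, 37 °C/5% CO2. ONE-Glo, 30 min RT, luminescence. Readout = decrease in reporter signal.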
# IL-1B inflam inh: qHTS for Inhibitors of Inflammasome Signaling: IL-1-beta AlphaLISA Primary Screen | THP-1 LPS/ATP IL-1B secretion, AlphaLISA, 16 h; hits give low values | activity change, % at 57.5 µM | hit rate 4.7% among 360,000 | AID 743279, 2014; in the data active = activity change below about -50%; inconclusive = mostly about -30% to -49%
#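 THP-1 cells pretreated 1 hr with compounds (up to 57.5 uM final), then stimulated with LPS (250 ng/mL final) plus ATP (1.25 mM final); secreted IL-1B measured by AlphaLISA after 16 hr, decreased signal indicating inhibition.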
# DT40 TDP1 no CPT: qHTS for Inhibitors of human tyrosyl-DNA phosphodiesterase 1 (TDP1): qHTS in cells in absence of CPT | DT40 Tdp1-/- hTDP1 cells, no CPT, ATP luminescence, 48 h | Potency, µM (doses to about 46.2 µM), for inactives: at the top dose activity change, negative = growth inhibition, usual class: inhibitors | hit rate 15% among 420,000 | AID 686978, 2013; also: potency is read from the fitted curve at half-maximal effect; nearly all actives have a fitted effect of over 55% in size
#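 Seeded 400 DT40-hTDP1 cells/well (vehicle DMSO, no 20 nM CPT); pinned compounds; ≥48 hr at 37 °C; CellTiter-Glo luminescence as viability measure.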
# * hit, by the source's call; u = inconclusive; x = not tested or not shown; [ ] = another dose, or the depositor's remark. This is a sample that favours compounds with a hit; in the whole collection about 19% have one here. Unless noted, calls follow the shape of the dose curve; as a rule, active = well fitted curve in the direction sought with a large enough effect; inconclusive = small, poorly fitted or top-dose-only effect, or another doubt; inactive = no such curve, though single readings can be large; an effect the other way counts as inactive or inconclusive. % is scaled to controls: 0 for no effect and ±100 for the full control effect.
SMILES,Giardia kill,TDP1 cell CPT,TDP1 inh,ELG1 repair inh,IL-1B inflam inh,DT40 TDP1 no CPT
CCNC(=O)C1(C)CCCN1C(=O)c1ccc2c(c1)OCO2 (stereo not given),x,-4%,x,x,0,2%
Cc1sc(NC(=O)c2ccco2)c(CN2CCN(c3ccc(F)cc3)CC2)c1C,-2,21µM*,1%,12%,-3,12µM*
Cc1ccc(C)n1-c1nnc(N2CCCC(C(=O)NCc3cccc(Br)c3)C2)s1 (stereo not given),x,u,8%,x,x,u
CCN(C(=O)COC(=O)c1cc2c(s1)CCCCC2)C1CCS(=O)(=O)C1 (stereo not given),-3,-4%,4%,-18%,-6,-15%
O=C(c1ccc(F)cc1F)N1CCCc2ccccc21,19,-30%,x,2%,-6,u
O=C1Nc2c(Br)cccc2C1=O,14,8.2µM*,0%,u,73,12µM*
Cc1ccc(-c2c(C#N)c(N)nc3c2CCCC3)s1,1,-20%,3%,20%,35,-27%
Cc1cccc(NC(=O)c2cc([N+](=O)[O-])ccc2Cl)c1O,-27,u,5%,-2%,-50*,u
OCC1(CC2CCCCO2)CCN(Cc2ccccc2-c2ccco2)CC1 (stereo not given),18,19%,x,-1%,-26,-19%
CCC(Oc1ccc(Br)cc1)C(=O)N1CCN(c2ncccn2)CC1 (stereo not given),-5,-22%,0%,-2%,-15,-24%
Cc1nn(Cc2ccc(F)cc2)c(C)c1NC(=O)c1noc2c1CCCCC2,16,u,0%,18µM*,-9,u
CC1=C(C(=O)N2CCN(c3cccc(Cl)c3)CC2)C2(CCCCC2)OC1=O,x,u,2%,x,x,21µM*
CCc1ccc([C@@H]2CC=C(C(=O)O)CN2S(=O)(=O)c2ccc(C)cc2)cc1,-26,-1%,1%,13%,13,-22%
CC(C)(CNC(=O)c1cccc(F)c1)CNC(=O)c1cccc(F)c1,4,u,x,x,1,18µM*
CCCc1[nH]n(-c2ccc(F)cc2)c(=O)c1C=NCC1CCCO1 (stereo not given),-29,10%,x,3%,23,0%
NC(=O)c1c(NC(=O)Cn2cc([N+](=O)[O-])cn2)sc2c1CCCC2,-12,u,2%,-5%,15,u
Cc1cc(C)cc(NC(=O)COC(=O)CCC2CCCC2)c1,-17,0%,-14%,18%,-9,3%
COC(=O)[C@@]1(Cc2ccccc2)[C@H]2C(=O)N(C)C(=O)[C@H]2[C@H]2CN=C(SCc3ccc(C)cc3)N21,-26,18µM*,1%[56.1 µM],-4%,-8,16µM*
CC(=O)c1ccc(OCc2cc(C(=O)N3CC[C@@H]4CCCC[C@H]4C3)no2)cc1,18,u,-2%,u,-81*,16µM*
Cc1cc2cc(C)c3nnc(SCC(=O)NCc4ccco4)n3c2cc1C,-8,u,3%,-20%,-66*,u
Cc1c(C(=O)CN2CCN(c3ccccc3)CC2)c2ccccc2n1C,-10,u,x,4%,-5,u
O[C@H]1CN(CC2CCCCC2)[C@@H](c2ccccc2)C[C@@H]1n1cc(C2CC2)nn1,x,-22%,x,x,16,u
CN1CCN(NC(=O)CN2C(=O)/C(=C/c3ccccc3Cl)SC2=S)CC1,-6,u,0%,8%,-6,u
COc1ccc(Br)cc1/C=c1\sc2nc(-c3ccco3)nn2c1=O,2,u,x,20%,-6,u
